“And” between values parts separate entries of the source, which are not always exact repeats. Equal values may be shown once. Among all 5,500 compounds or so, about 2,000 (36%) were called active. Not shown: some 18% with an inconclusive outcome. Rule as the data show it: active = normalized growth mostly below about 0.91 (no sharp cut-off); inconclusive = no clear call, values can overlap the other calls; inactive = mostly above about 0.92. This is one part of the list.
Test: chemical genetic growth profiling, strain panel (AID 1159580);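 also: tested at 20 µM; growth read once vehicle control cultures reached saturation at 30 °C; 1 = growth at the plate median or of vehicle wells; lower values mean less growth of the strain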
Details: S. cerevisiae deletion strains, growth OD
[1] = locus YGR229C, strain SMI1, stronger effect = lower value
[2] = locus YMR307W, strain GAS1, stronger effect = lower value
[3] = locus YNL322C, strain KRE1, stronger effect = lower value

Measured: normalized growth

C=C/C(C)=C/[C@@]1(C)SC(=O)C(C)=C1O
inactive: locus YAL040C, strain CLN3, stronger effect = lower value 0.998 | locus YCL061C, strain MRC1 (second series), stronger effect = lower value 1 | locus YDR150W, strain NUM1, stronger effect = lower value 1.01 | locus YDR363W, strain ESC2, stronger effect = lower value 1.02 | locus YER002W, strain NOP16, stronger effect = lower value 0.986 | locus YGR078C, strain PAC10, stronger effect = lower value 1.01 | [1] 1.01 | locus YJR075W, strain HOC1, stronger effect = lower value 1 | [2] 0.998 | locus YNL175C, strain NOP13, stronger effect = lower value 0.996 | locus YNL197C, strain WHI3, stronger effect = lower value 1 | locus YNL224C, strain SQS1, stronger effect = lower value 1 | [3] 0.999 | locus YOR083W, strain WHI5 (second series), stronger effect = lower value 0.999

C/C1=C/CC(C)(C)/C=C/C/C(C)=C/CC1
inactive: locus YAL021C, strain ccr4, stronger effect = lower value 1.04 | locus YAL026C, strain drs2, stronger effect = lower value 0.983 | locus YAL030W, strain snc1, stronger effect = lower value 0.99 | locus YBL061C, strain skt5, stronger effect = lower value 0.985 | locus YBR009C, strain hhf1, stronger effect = lower value 0.983 | locus YBR021W, strain FUR4, stronger effect = lower value 0.95 | locus YBR023C, strain chs3, stronger effect = lower value 0.99 | locus YBR171W, strain sec66, stronger effect = lower value 0.953 | locus YBR229C, strain ROT2, stronger effect = lower value 1.03 | locus YBR231C, strain swc5, stronger effect = lower value 0.977 | locus YBR279W, strain paf1, stronger effect = lower value 0.999 | locus YCL011C, strain gbp2, stronger effect = lower value 1.02 | locus YCL016C, strain dcc1, stronger effect = lower value 1.01 | locus YCL029C, strain bik1, stronger effect = lower value 1.03 | locus YCL061C, strain MRC1, stronger effect = lower value 0.988 | locus YCL069W, strain vba3, stronger effect = lower value 0.991 | locus YCR088W, strain abp1, stronger effect = lower value 0.981 | locus YDL005C, strain med2, stronger effect = lower value 0.966 | locus YDL035C, strain GPR1, stronger effect = lower value 0.91 | locus YDL040C, strain nat1, stronger effect = lower value 0.987 | locus YDL101C, strain DUN1, stronger effect = lower value 1.01 | locus YDL185W, strain tfp1, stronger effect = lower value 1 | locus YDL192W, strain arf1, stronger effect = lower value 0.988 | locus YDR001C, strain nth1, stronger effect = lower value 0.985 | locus YDR069C, strain doa4, stronger effect = lower value 0.989 | locus YDR101C, strain arx1, stronger effect = lower value 0.991 | locus YDR137W, strain rgp1, stronger effect = lower value 0.973 | locus YDR159W, strain sac3, stronger effect = lower value 0.975 | locus YDR195W, strain ref2 0.951 | locus YDR297W, strain sur2, stronger effect = lower value 0.988 | locus YDR318W, strain mcm21, stronger effect = lower value 1.01 | locus YDR334W, strain swr1, stronger effect = lower value 0.981 | locus YDR335W, strain msn5, stronger effect = lower value 0.998 | locus YDR388W, stronger effect = lower value 0.998 | locus YDR392W, strain spt3, stronger effect = lower value 0.961 | locus YDR502C, strain sam2, stronger effect = lower value 0.983 | locus YEL003W, strain gim4, stronger effect = lower value 0.983 | locus YEL037C, strain rad23, stronger effect = lower value 0.984 | locus YEL061C, strain CIN8 (second series), stronger effect = lower value 0.982 | locus YEL061C, strain CIN8, stronger effect = lower value 0.988 | locus YER015W, strain faa2, stronger effect = lower value 1 | locus YER016W, strain bim1, stronger effect = lower value 0.987 | locus YER110C, stronger effect = lower value 1.01 | locus YER111C, strain swi4, stronger effect = lower value 0.968 | locus YER155C, strain BEM2 (second series), stronger effect = lower value 1.01 | locus YER155C, strain BEM2, stronger effect = lower value 1 | locus YER167W, strain BCK2, stronger effect = lower value 0.98 | locus YFR010W, strain ubp6, stronger effect = lower value 0.978 | locus YGL078C, strain dbp3, stronger effect = lower value 0.985 | locus YGL086W, strain mad1, stronger effect = lower value 1 | locus YGL167C, strain pmr1, stronger effect = lower value 0.977 | locus YGL173C, strain kem1, stronger effect = lower value 0.96 | locus YGL227W, strain vid30, stronger effect = lower value 0.978 | locus YGL240W, strain doc1, stronger effect = lower value 0.956 | locus YGL248W, strain PDE1, stronger effect = lower value 1.01 | locus YGL253W, strain hxk2, stronger effect = lower value 0.957 | locus YGR135W, strain pre9, stronger effect = lower value 0.967 | locus YGR252W, strain gcn5, stronger effect = lower value 1.01 | locus YHR013C, strain ard1, stronger effect = lower value 1 | locus YHR027C, strain rpn1, stronger effect = lower value 0.97 | locus YHR079C, strain IRE1 (second series), stronger effect = lower value 1.01 | locus YHR079C, strain IRE1, stronger effect = lower value 1.02 | locus YHR094C, strain hxt1, stronger effect = lower value 1.01 | locus YHR129C, strain ARP1, stronger effect = lower value 1.01 | locus YHR142W, strain chs7, stronger effect = lower value 1 | locus YHR200W, strain rpn10, stronger effect = lower value 1.01 | locus YIL066C, strain RNR3, stronger effect = lower value 1.01 | locus YIL073C, strain SPO22, stronger effect = lower value 0.95 | locus YIL125W, strain kgd1, stronger effect = lower value 0.991 | locus YIR030C, strain dcg1, stronger effect = lower value 1 | locus YJL092W, strain hpr5, stronger effect = lower value 0.988 | locus YJL095W, strain BCK1 (second series), stronger effect = lower value 1 | locus YJL095W, strain BCK1, stronger effect = lower value 0.831 and 1.06 | locus YJL115W, strain asf1, stronger effect = lower value 0.988 | locus YJL129C, strain trk1, stronger effect = lower value 0.981 | locus YJL134W, strain LCB3, stronger effect = lower value 1 | locus YJL154C, strain vps35, stronger effect = lower value 0.981 | locus YJL164C, strain tpk1, stronger effect = lower value 1.01 | locus YJL166W, strain qcr8, stronger effect = lower value 0.985 | locus YJL168C, strain set2, stronger effect = lower value 1.02 | locus YJL187C, strain SWE1 (second series), stronger effect = lower value 0.976 | locus YJR043C, strain POL32, stronger effect = lower value 0.964 | locus YJR066W, strain TOR1, stronger effect = lower value 0.986 | locus YKL009W, strain mrt4, stronger effect = lower value 0.962 | locus YKL068W, stronger effect = lower value 0.991 | locus YKL085W, strain MDH1 (second series), stronger effect = lower value 0.963 | locus YKL085W, strain MDH1, stronger effect = lower value 0.963 | locus YKL160W, strain elf1, stronger effect = lower value 1.02 | locus YKR001C, strain vps1, stronger effect = lower value 0.98 | locus YKR026C, strain gcn3, stronger effect = lower value 0.983 | locus YKR091W, strain srl3, stronger effect = lower value 0.987 | locus YLL001W, strain dnm1, stronger effect = lower value 1 | locus YLL026W, stronger effect = lower value 0.99 | locus YLL041C, strain sdh2, stronger effect = lower value 0.998 | locus YLR027C, strain aat2, stronger effect = lower value 1.01 | locus YLR058C, strain SHM2, stronger effect = lower value 1.01 | locus YLR102C, strain apc9, stronger effect = lower value 1.01 | locus YLR113W, strain HOG1, stronger effect = lower value 1.02 | locus YLR221C, strain rsa3, stronger effect = lower value 0.961 | locus YLR258W, strain gsy2, stronger effect = lower value 0.998 | locus YLR262C, strain YPT6 (second series), stronger effect = lower value 0.994 | locus YLR262C, strain YPT6, stronger effect = lower value 0.789 | locus YLR268W, strain sec22, stronger effect = lower value 1 | locus YLR320W, strain mms22, stronger effect = lower value 0.968 | locus YLR330W, strain CHS5, stronger effect = lower value 0.974 | locus YLR342W, strain FKS1 (second series), stronger effect = lower value 0.986 | locus YLR342W, strain FKS1, stronger effect = lower value 0.989 | locus YLR357W, strain rsc2, stronger effect = lower value 0.968 | locus YLR370C, strain arc18, stronger effect = lower value 1.01 | locus YLR371W, strain rom2, stronger effect = lower value 0.998 | locus YLR384C, strain iki3, stronger effect = lower value 0.984 | locus YLR418C, strain cdc73, stronger effect = lower value 0.929 | locus YML016C, strain PPZ1, stronger effect = lower value 1.04 | locus YML032C, strain rad52, stronger effect = lower value 0.99 | locus YML120C, strain ndi1, stronger effect = lower value 1 | locus YML124C, strain tub3, stronger effect = lower value 1.01 | locus YMR058W, strain fet3, stronger effect = lower value 0.992 | locus YMR078C, strain ctf18, stronger effect = lower value 1.01 | locus YMR125W, strain sto1, stronger effect = lower value 1.01 | locus YMR129W, stronger effect = lower value 0.992 | locus YMR205C, strain PFK2, stronger effect = lower value 0.994 | locus YMR223W, strain ubp8, stronger effect = lower value 1 | locus YMR231W, strain pep5, stronger effect = lower value 0.966 | locus YNL067W, strain RPL9B, stronger effect = lower value 0.869 | locus YNL071W, strain lat1, stronger effect = lower value 0.998 | locus YNL183C, strain NPR1, stronger effect = lower value 0.995 | locus YNL209W, strain ssb2, stronger effect = lower value 1 | locus YNL233W, strain BNI4, stronger effect = lower value 0.96 | locus YNL250W, strain rad50, stronger effect = lower value 0.973 | locus YNL271C, strain bni1, stronger effect = lower value 0.998 | locus YNL298W, strain CLA4, stronger effect = lower value 0.989 | locus YNL307C, strain MCK1, stronger effect = lower value 1.02 | locus YNL322C, strain KRE1 (second series), stronger effect = lower value 0.979 | [3] 0.973 | locus YNR049C, strain mso1, stronger effect = lower value 0.976 | locus YNR052C, strain pop2, stronger effect = lower value 0.964 | locus YOL006C, strain TOP1, stronger effect = lower value 0.917 | locus YOL012C, strain htz1 1.09 | locus YOL147C, strain pex11, stronger effect = lower value 1.02 | locus YOR001W, strain rrp6, stronger effect = lower value 0.944 | locus YOR061W, strain CKA2, stronger effect = lower value 1.03 | locus YOR069W, strain VPS5, stronger effect = lower value 1.02 | locus YOR070C, strain gyp1, stronger effect = lower value 0.983 | locus YOR080W, strain dia2, stronger effect = lower value 0.969 | locus YOR083W, strain WHI5, stronger effect = lower value 1.02 | locus YOR106W, strain vam3, stronger effect = lower value 0.995 | locus YOR136W, strain idh2, stronger effect = lower value 0.995 | locus YOR144C, strain elg1, stronger effect = lower value 1.01 | locus YOR231W, strain MKK1, stronger effect = lower value 1.02 | locus YOR265W, strain rbl2, stronger effect = lower value 0.997 | locus YOR270C, strain vph1, stronger effect = lower value 0.932 | locus YOR290C, strain snf2, stronger effect = lower value 0.995 | locus YOR316C, strain cot1, stronger effect = lower value 1.01 | locus YPL051W, strain arl3, stronger effect = lower value 0.991 | locus YPL078C, strain atp4, stronger effect = lower value 1.01 | locus YPL106C, strain sse1, stronger effect = lower value 1.03 | locus YPL240C, strain hsp82, stronger effect = lower value 1.02 | locus YPL241C, strain CIN2, stronger effect = lower value 1.02 | locus YPL256C, strain CLN2, stronger effect = lower value 1.06 | locus YPR119W, strain clb2, stronger effect = lower value 1.01 | locus YPR141C, strain kar3, stronger effect = lower value 1 | locus YPR163C, strain tif3, stronger effect = lower value 1.01 | locus YPR167C, strain met16, stronger effect = lower value 1.01 | strain wtn01, stronger effect = lower value 0.993
active: locus YDL074C, strain BRE1, stronger effect = lower value 0.769 | locus YDR162C, strain NBP2, stronger effect = lower value 0.611 | [1] 0.389 | locus YLR039C, strain RIC1, stronger effect = lower value 0.651 | [2] 0.536 | locus YOR184W, strain ser1, stronger effect = lower value 0.865 | locus YPL055C, strain LGE1, stronger effect = lower value 0.76
0.85 (active) and 1.03 (inactive): locus YHR030C, strain SLT2, stronger effect = lower value
